From PubChem BioAssay (NCI)
The panel holds about 83,000 compounds, 20% with a hit somewhere; the sample as a whole holds those more often.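 The endpoint reported here, percent growth, reads 100 for growth as untreated, 0 for no net growth and -100 for all cells dead.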 Unmarked numbers belong to inactive results. The source made the active and inactive calls. Rule for the calls: active = growth percent below 10; inactive = the rest.

Tests used:
Assay in all cases: NCI-60 one-dose screen, 48 h (100 = growth as untreated, 0 = no growth, -100 = all killed)
Settings in all cases: 10 µM
SK-MEL-2 melanoma = test system: SK-MEL-2 melanoma
EKVX NSCLC = test system: EKVX NSCLC
SN12C renal = test system: SN12C renal
UO-31 renal = test system: UO-31 renal
TK-10 renal = test system: TK-10 renal
ACHN renal = test system: ACHN renal
CAKI-1 renal = test system: CAKI-1 renal
CCRF-CEM leukemia = test system: CCRF-CEM leukemia
MOLT-4 leukemia = test system: MOLT-4 leukemia

In the case of CC1=CC2C(C(O)CC3(C)C2CC(C)C32OCOC23COCO3)C2(C)C/C(=C/O)C(=O)C=C12 (stereo not drawn), the growth (SK-MEL-2 melanoma) is reported as 76.1%, the growth (EKVX NSCLC) is reported as 48.8% and the growth (SN12C renal) is reported as 26.2%. The growth (UO-31 renal) was 10.5%, the growth (TK-10 renal) was 42.7% and the growth (ACHN renal) was 8.9% (active). The growth (CAKI-1 renal) was 67.6%, the growth (CCRF-CEM leukemia) was -3.03% (active) and the growth (MOLT-4 leukemia) was -32.8% (active).
In the case of O=c1cn[nH]c2ccc(Br)cc12, the growth (SK-MEL-2 melanoma) is reported as 103%, the growth (EKVX NSCLC) is reported as 108% and the growth (SN12C renal) is reported as 105%. For the same compound, the growth (UO-31 renal) was 78.9%, the growth (TK-10 renal) was 95.4% and the growth (ACHN renal) was 103%. For the same compound, the growth (CAKI-1 renal) was 113%, the growth (CCRF-CEM leukemia) was 96.1% and the growth (MOLT-4 leukemia) was 86.5%.
Work on COc1cc2c3c(n(C4CCN(C)CC4)c(=O)c2cc1OC)-c1cc2c(cc1C3=O)OCO2 yielded a growth (SK-MEL-2 melanoma) of 80.8%, a growth (EKVX NSCLC) of 69.4% and a growth (SN12C renal) of 43.4%. It also gave a growth (UO-31 renal) of 52.4%, a growth (TK-10 renal) of 86.9% and a growth (ACHN renal) of 57.2%. For the same compound, the growth (CAKI-1 renal) was 75.6% and the growth (MOLT-4 leukemia) was 29.5%.
With COc1cc2c3c(n(C4CCNCC4)c(=O)c2cc1OC)-c1cc2c(cc1C3=O)OCO2 the growth (SK-MEL-2 melanoma) was 76.4%, the growth (EKVX NSCLC) was -68.4% (active) and the growth (SN12C renal) was -69% (active). For the same compound, the growth (UO-31 renal) was -70.2% (active), the growth (TK-10 renal) was 76% and the growth (ACHN renal) was -81.7% (active). The growth (CAKI-1 renal) was 21.4% and the growth (MOLT-4 leukemia) was -27.1% (active).
COc1ccc(-c2nn(-c3cccc(Cl)c3)cc2-c2cc(-c3ccccc3)[nH]c(=O)c2C#N)cc1 showed a growth (SK-MEL-2 melanoma) of 56.7%, a growth (EKVX NSCLC) of 57.2% and a growth (SN12C renal) of 67.7%. For the same compound, the growth (UO-31 renal) was 24.7%, the growth (TK-10 renal) was -12.8% (active) and the growth (ACHN renal) was 11%. For the same compound, the growth (CAKI-1 renal) was 40.8%, the growth (CCRF-CEM leukemia) was 91.7% and the growth (MOLT-4 leukemia) was 79.6%.
Nc1ccccc1NC(=O)c1ccc(CCCC(=O)Nc2ccc(C3CC3N)cc2)cc1 (stereo not drawn) was tested, and the growth (SK-MEL-2 melanoma) was -4.46% (active), the growth (EKVX NSCLC) was 53.5% and the growth (SN12C renal) was 43.8%. For the same compound, the growth (UO-31 renal) was 62.8%, the growth (TK-10 renal) was 8.6% (active) and the growth (ACHN renal) was 52%. It also gave a growth (CAKI-1 renal) of 96.2% and a growth (MOLT-4 leukemia) of 22.6%.
Nc1ccc(-c2cccs2)cc1NC(=O)c1ccc(CCCC(=O)Nc2ccc(C3CC3N)cc2)cc1 (stereo not drawn) gave a growth (SK-MEL-2 melanoma) of 69.6%, a growth (EKVX NSCLC) of 73.9% and a growth (SN12C renal) of 80.3%. It also gave a growth (UO-31 renal) of 75.8%, a growth (TK-10 renal) of 55.6% and a growth (ACHN renal) of 83.5%. The growth (CAKI-1 renal) was 88.7% and the growth (MOLT-4 leukemia) was 47%.
N#CC1=CC2CN(Cc3ccccc3)C1C1C(=O)N(c3ccccc3)C(=O)C21 (stereo not drawn) was tested, and the growth (SK-MEL-2 melanoma) was 105%, the growth (EKVX NSCLC) was 94.7% and the growth (SN12C renal) was 100%. The growth (UO-31 renal) was 74.7%, the growth (TK-10 renal) was 96.2% and the growth (ACHN renal) was 103%. For the same compound, the growth (CAKI-1 renal) was 101%, the growth (CCRF-CEM leukemia) was 97.2% and the growth (MOLT-4 leukemia) was 89.5%.
